Assay outcomes: PubChem, National Center for Advancing Translational Sciences (NCATS)
A selection: hits, their analogues and other compounds. The true share with any hit is near 19%.
HT1080 IDH1KD tx: kills HT-1080 cells with IDH1 knockdown | HT-1080 IDH1 knockdown viability, ATP luminescence, 48 h | hit rate 2% among 360,000 | Potency, µM (titrated, usually from 46.1 µM), for inactives: at the top dose activity, negative = toxicity, actives largely listed as cytotoxic;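 further: potency means the concentration at half of the fitted maximal effect; 0% = DMSO wells and -100% = cell-free medium wells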
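% activity derives from luminescence (CellTiter-Glo), normalised to DMSO and no-cell wells. HT-1080-IDH1KD cells, 750/well, had 48 h compound exposure at 37 °C.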
HT1080NT lethal: kills 2HG-producing HT-1080-NT fibrosarcoma cells; HT-1080-NT fibrosarcoma viability, CellTiter-Glo ATP luminescence, 48 h; Potency, µM (titrated, usually from 46.1 µM), for inactives: at the top dose activity, negative = less viability, most hits filed as cytotoxic; hit rate 1.6% among 360,000; AID 686970;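 further: NT is the 2HG producing partner of a matched IDH1 knockdown line; potency means the concentration at half of the fitted maximal effect; 0% = DMSO-treated cells and -100% = media-only wells without cells; nearly all actives have a fitted effect of over 55% in size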
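Toxicity toward the 2HG-producing NT line was scored as %Activity, normalised to DMSO and no-cell wells, from CellTiter-Glo luminescence after 48 hours' treatment.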
TDP1 cell CPT: DT40-hTDP1 cell growth loss with CPT; chicken DT40 Tdp1-/-;hTDP1 cells + 20 nM CPT, ATP luminescence, 48 h; Potency, µM (doses to about 46.2 µM), without a hit: top-dose activity change, negative = growth inhibition, usual class: inhibitors; hit rate 12% among 420,000; further: potency means the concentration at half of the fitted maximal effect; nearly all actives have a fitted effect of over 55% in size
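Cell growth measured by CellTiter-Glo luminescence after a minimum 48 h, 37 C compound exposure with 20 nM CPT in Tdp1-knockout DT40 cells stably expressing hTDP1, seeded 400/well; qHTS titration format.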
IL-1B inflam inh: blocks inflammasome-driven IL-1 beta release | THP-1 LPS/ATP IL-1B secretion, AlphaLISA, 16 h; stronger effect = lower value | activity change, % at 57.5 µM | hit rate 4.7% among 360,000; in the data active means activity change below about -50%; inconclusive means mostly about -30% to -49%
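THP-1 cells pretreated 1 hr with compounds (up to 57.5 uM final), then stimulated with LPS (250 ng/mL final) plus ATP (1.25 mM final); secreted IL-1B measured by AlphaLISA after 16 hr, decreased signal indicating inhibition.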
DT40 TDP1 no CPT: qHTS for Inhibitors of human tyrosyl-DNA phosphodiesterase 1 (TDP1): qHTS in cells in absence of CPT | DT40 Tdp1-/- hTDP1 cells, no CPT, ATP luminescence, 48 h | hit rate 15% among 420,000 | AID 686978, 2013 | Potency, µM (highest dose often 46.2 µM), without a hit: at the top dose activity change, negative = growth inhibition, hits mostly inhibitors; further: potency means the concentration at half of the fitted maximal effect; nearly all actives have a fitted effect of over 55% in size
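DT40 Tdp1-/-;hTDP1 cells, no CPT (DMSO vehicle only), 400 cells/well; compounds pin-transferred; ≥48 hr, 37 °C; CellTiter-Glo 30 min RT dark, luminescence read.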
ELG1 DNA repair: blocks ELG1-dependent DNA repair in HEK293T cells | hit rate 2.3% among 330,000 | Potency, µM (doses to about 46.1 µM), inactives show top-dose activity change, negative = inhibition, actives largely listed as inhibitors | AID 504467 | HEK293T ELG1-luciferase reporter, luminescence, 16 h; DNA damage induced by 5-fluorouridine; further: potency means the concentration at half of the fitted maximal effect; nearly all actives have a fitted effect of over 55% in size
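Quantitative HTS, concentration-response format. 2,000 cells/well co-treated with 5-fluorouridine and compound, 16 hr in 5% CO2 at 37 °C; ONE-Glo luminescence read after 30 min.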
Starred values were filed as active, the others as inactive; ? = inconclusive; nt = no result shown; ! = not active in a repeat; [ ] = dose if it differs, or a comment. Unless noted, the call rests on the fitted dose curve; in most records, active means well fitted curve in the direction sought with a large enough effect; inconclusive means small, poorly fitted or top-dose-only effect, or another doubt; inactive means no such curve, though single readings can be large; an effect the other way counts as inactive or inconclusive. Unless noted, on the % scale 0 is the no-effect control and ±100 the full control effect.

SMILES	HT1080 IDH1KD tx	HT1080NT lethal	TDP1 cell CPT	IL-1B inflam inh	DT40 TDP1 no CPT	ELG1 DNA repair
Cc1cc(NC(=O)COC(=O)c2c(C)nn(Cc3ccccc3)c2C)no1	-1.6%	-2.0%	?	-0.7	-18.3%	-8.1%
Cc1cccc(NC(=O)Oc2ccc(Cl)c3cccnc23)c1	-9.3%	-5.1%	11.6µM*	19.4	5.17µM*	nt
CC(C)NC(=O)C(C)N1CCN(S(=O)(=O)c2ccc3ccccc3c2)CC1 (configuration not stated)	-1.3%	-4.8%	18.4µM*	30.3	14.6µM*	?
COc1cc2c(cc1OC)C(C1c3cc4c(cc3CCN1C)OCO4)OC2=O (configuration not stated)	2.5%	20.3%	1.3%	0.9	4.6%	-5.1%
C=CCn1c(O)c(C(CC)=NCC2CCCO2)c(=O)[nH]c1=O (configuration not stated)	1.6%	0.1%	1.4%	7.7	11.3%	?
COP(=S)(OC)SCn1nnc2ccccc2c1=O	nt	nt	?	-92.7*	23.1µM*	nt
COc1c2c(cc3c1OCO3)CC[N+](C)=C2	-3.0%	17.0%	-26.2%[9.04 µM]	5.2	-12.4%[9.04 µM]	-9.7%
COC(=O)CSC1=NN1c1cc(C)nc(N)n1	0.7%	-5.1%	25.6%	-5.0	9.8%	5.6%
COc1ccc(Cn2c(N)c(C(=O)NCc3ccco3)c3nc4ccccc4nc32)cc1OC	?	?	6.51µM*	?	6.51µM*	?
CCC(=O)O[C@]1(c2ccccc2)CCN(C)C[C@H]1C	nt	nt	5.8%	nt	-29.3%	nt
CN(C)c1ccc(C=C2C(=O)NC(=O)NC2=O)cc1	6.2%	16.8%	-16.0%	-5.3	-6.1%	nt
O=C(c1cc2cc(Cl)ccc2[nH]1)N1CCC2(CC1)OCCO2	-3.3%	2.6%	18.4µM*	2.3	?	?
CNC(=O)O/N=C(/C)SC	nt	nt	-5.2%	nt	-3.2%	nt
CN(C)c1c([N+](=O)[O-])cc(N2C(=O)C=CC2=O)cc1[N+](=O)[O-]	0.5%	3.2%	1.3µM*	-98.6*	1.3µM*	nt
O=C(Cc1n[nH]c(=O)c2ccccc12)OCc1c(Cl)cccc1Cl	-2.9%	-17.8%	?	12.0	?	?
CCCCCc1cc(O)c2c(c1)OC(C)(C)[C@@H]1CCC(C)=C[C@@H]21	nt	nt	21.1µM*	nt	?	nt
C[n+]1c(-c2ccccc2)cc(CCCCc2cc(-c3ccccc3)[n+](C)c(-c3ccccc3)c2)cc1-c1ccccc1	?	?	2.59µM*	-100.3*	5.17µM*	?
COC(=O)C1=C(c2cc3ccccc3o2)C[C@@H]2CC[C@H]1N2C(=O)N1CCOCC1	?	23.1µM*	3.66µM*	45.0	nt	nt
O=C(Oc1ccccc1)N1CCC2(CCN(Cc3ccccc3)CC2)CC1	nt	nt	5.7%	nt	-7.9%	nt
CCCNC(=O)c1c(N)n(Cc2ccco2)c2nc3ccccc3nc12	?	11.2µM*	23.1µM*	-89.5*	?	23.1µM*
COc1ccc(C(=O)N/N=C\c2coc3ccc(C)cc3c2=O)cc1	?	-24.2%	-36.5%	-11.5	-20.1%	?
CC(C)OP(=O)(c1ccc(N(C)C)cc1)C(O)c1ccc(Br)cc1 (configuration not stated)	5.9%	-4.7%	4.8%	-4.7	-26.5%	?
O=[N+]([O-])c1ccc(S(=O)(=O)NCC(c2ccco2)N2CCc3ccccc3C2)cc1 (configuration not stated)	0.2%	-1.4%	-20.9%	-3.0	?	-1.5%
NC(=O)OCCCc1ccccc1	10.9%	1.0%	5.31µM*!	-7.1	21.1µM*!	nt
CC(=O)Oc1ccc(Cl)c2cccnc12	nt	nt	3.66µM*	nt	8.2µM*	nt
SMILES	HT1080 IDH1KD tx	HT1080NT lethal	TDP1 cell CPT	IL-1B inflam inh	DT40 TDP1 no CPT	ELG1 DNA repair
Cc1cccc(OC(=O)N2CCOCC2)c1	2.5%	2.7%	-18.4%	5.8	-0.5%	10.9%
CCOC(=O)N1CCN(c2ccc(Cl)c(Cl)c2)CC1	-7.9%	-3.8%	?	-11.1	12.6µM*	8.4%
CC(C)(C#N)O[C@H]1OC(CO)C(O)C(O)C1O (some centres not stated)	nt	nt	-1.3%	nt	1.4%	nt
CCOP(=O)(OCC)C1(O)C(=O)Nc2ccc(Br)cc21 (configuration not stated)	0.8%	0.8%	?	32.9	16.4µM*	-16.2%
Cc1ccc2nc(NC(=O)c3cccn(Cc4ccc(Cl)cc4)c3=O)sc2c1	nt	nt	-3.3%	nt	2.1%	nt
O=NN(CCCl)C(=O)NCCCl	3.8%	20.4%	?	32.9	?	?
CCOC(=O)c1cc2ccccc2n1C1CCN(Cc2ccccc2)CC1	?	?	?	0.0	16.4µM*	nt
CCc1ccc(-c2nn(Cc3ccccc3)cc2C=O)cc1	-24.2%	?	?	-59.2*	?	?
CCc1ccc(NC2=NCCCS2)cc1	7.8%	12.0%	-28.5%	-9.8	?	1.1%
CC(C)(C)c1ccc(C(=O)C2CCCN(C3CCC3)C2)cc1 (configuration not stated)	-22.4%	-19.8%	-29.2%	16.9	?	17.9%
COc1ccc(-n2c(=S)[nH]c3c(sc(=S)n3-c3ccccc3)c2=O)c(OC)c1	22.5%	1.5%	20.6µM*	-1.9	16.4µM*	0.4%
CCC(C)(C)n1nnnc1C(c1cccs1)N1CC=C(c2ccc(F)cc2)CC1 (configuration not stated)	-9.3%	?	23.1µM*	-66.8*	?	?
C[C@@H](C(=O)OC1C[C@H]2CC[C@@H](C1)N2C)c1ccc(Br)cc1 (some centres not stated)	nt	nt	29.9µM*	nt	26.6µM*	nt
CCCCCn1c(=O)c(C(=O)NCc2ccco2)c(O)c2ccccc21	10.7%	2.6%	?	88.7	16.4µM*	-3.9%
